The record followed here is PubChem BioAssay.

The target of test [1] is Tumor necrosis factor receptor superfamily member 10B (Homo sapiens) (UniProt O14763). As to the kind of experiment: viability loss of caspase-8 NB7 cells with TRAIL – with/without TRAIL, luminescence panel, confirmation (AID 651596). The conditions noted are these: NB7 neuroblastoma + caspase-8, TRAIL sensitization, NB7 Caspase-8, with TRAIL, mean of runs, at 10 µM, stronger effect = higher value.

Assay in test [2]: as above
The conditions noted are these: NB7 neuroblastoma + caspase-8, without TRAIL, NB7 Caspase-8, without TRAIL, mean of runs, at 10 µM.

Chain of Tumor necrosis factor receptor superfamily member 10B (Homo sapiens) (O14763 whole entry, looked up): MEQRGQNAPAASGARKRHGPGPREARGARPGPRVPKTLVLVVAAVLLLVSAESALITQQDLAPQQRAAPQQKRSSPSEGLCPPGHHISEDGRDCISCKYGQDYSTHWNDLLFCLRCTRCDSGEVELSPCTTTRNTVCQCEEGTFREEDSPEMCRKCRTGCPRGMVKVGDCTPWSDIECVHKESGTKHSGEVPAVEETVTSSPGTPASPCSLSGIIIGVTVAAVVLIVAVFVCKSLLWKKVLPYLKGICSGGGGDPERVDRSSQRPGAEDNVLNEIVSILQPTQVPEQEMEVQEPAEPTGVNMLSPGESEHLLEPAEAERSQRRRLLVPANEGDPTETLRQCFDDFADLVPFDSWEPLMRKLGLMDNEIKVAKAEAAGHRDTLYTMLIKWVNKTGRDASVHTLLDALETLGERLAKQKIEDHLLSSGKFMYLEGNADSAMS

With `CCOc1ccc2nc(NC(=O)c3cccc(N4C(=O)CCC4=O)c3)sc2c1`, the activity was determined as 65.7% in test [1] and 81.5% in test [2].

Turning to `CCc1n[n+](CC(=O)c2ccccc2)c(N)s1`, the activity in test [1] turned out to be 44.6%; in test [2] it was 35.9%.

With `Cc1ccc(N(NC(=O)C(O)(c2ccccc2)c2ccccc2)C(=O)CCl)cc1`, the results for the activity in test [1] and in test [2] were 98.5% and 97.6%, respectively.

With `O=C(C[C@H]1C/C=C\C[C@@H](NC(=O)OCC2c3ccccc3-c3ccccc32)C(=O)O[C@@H](c2ccccc2)CNC1=O)N[C@H](CO)Cc1ccccc1`, the values for the activity in test [1] and in test [2] were 64.2% and 43.2%, respectively.

As to `Cn1c2c(c(=O)n(C)c1=O)C(C(F)(F)F)(C(F)(F)F)N=C(c1ccc(Cl)cc1)N2`, the activity is 54.8% in test [1] and 52.3% in test [2].

Consider `Cc1ccc2nc(Cl)c(/C=N/Nc3ccc(C(=O)O)cc3)cc2c1`, for which the values for the activity in test [1] and in test [2] were 90.2% and 86.4%, respectively.

For the compound `COc1ccc(Oc2c(Cl)cnn(-c3ccc(C)cc3)c2=O)cc1`, the activity stood at 96.9% in test [1] and 89.9% in test [2].

As for `COc1ccc(Nc2nc(N)nc(CCl)n2)cc1`, the activity in test [1] worked out at 99.1%; in test [2], 98.3%.

As for `COc1cccc(Cn2c(NCc3cccnc3)nc3c2c(=O)n(C)c(=O)n3C)c1`, the activity amounted to 79.5% in test [1] and 84.7% in test [2].

Consider `c1ccn2cc(-c3ccc4c(c3)OCCO4)nc2c1`, for which the activity in test [1] was determined as 89%; in test [2] it was 86%.

Take `C=CCN(CC=C)c1cnn(-c2nc3ccccc3[nH]2)c(=O)c1Cl`: the activity in test [1] turned out to be 69.6%; in test [2], 59.7%.

Turning to `NC(=O)c1ccsc1NC(=O)c1coc2ccccc2c1=O`, the activity in test [1] came to 36.1%; in test [2], 33.8%.

For `Cc1ccc(C(=O)Nc2ccc3c(c2)OCCO3)c(C)c1`, the results for the activity in test [1] and in test [2] were 91.6% and 91.5%, respectively.

Consider `Cc1cc(C(=O)COC(=O)c2n[nH]c3ccccc23)c(C)n1C`, for which the figures for the activity in test [1] and in test [2] were 62.2% and 55.9%, respectively.

On to `COc1ccc(-c2cc3nc(C)cc(N)n3n2)cc1`, for which the values for the activity in test [1] and in test [2] were 90.2% and 86.5%, respectively.

Regarding `Oc1ccc(-c2nc3ccccc3s2)cc1`, the activity in test [1] came to 47.5%; in test [2] it was 47.9%.

Take `CCOC(=O)c1c(C)nc2c3ccccc3ccn12`: the activity was 51.9% in test [1] and 58.9% in test [2].

With `CC1=C(C(=O)Nc2ccccc2)C(c2ccc(C)cc2)N=C(Nc2nc3ccccc3o2)N1` (stereo unspecified), the activity in test [1] stood at 41%; in test [2] it was 76%.

Take `CCOC(=O)c1cnc2c(Cl)c(Cl)ccc2c1N1CCN(C)CC1`: the activity in test [1] was found to be 39.3%; in test [2], 43%.

Regarding `COc1ccc(C(C(=O)NC2CCCC2)N(C(=O)c2snc(-c3ccc(F)cc3)c2N)c2ccc(F)cc2)cc1` (stereo unspecified), the values for the activity in test [1] and in test [2] were 50.3% and 43.5%, respectively.

Turning to `Cn1c(-c2ccccc2F)cc2onc(-c3ccccc3)c2c1=O`, the activity was determined as 63% in test [1] and 65.1% in test [2].

Consider `CC(C)(C)c1ccc(/C=C/C(=O)NC2=NCCS2)cc1`, for which the activity in test [1] turned out to be 49.7%; in test [2] it was 41.9%.

In the case of `CN1CC(=O)N2C(c3ccc(Cl)cc3)c3[nH]c4ccccc4c3C[C@H]2C1=O` (stereo partly specified), the values for the activity in test [1] and in test [2] were 94.7% and 92.8%, respectively.

Turning to `Cc1cc(C(=O)COC(=O)c2n[nH]c3ccccc23)c(C)n1CC1CCCO1` (stereo unspecified), the activity came out at 77.5% in test [1] and 75.2% in test [2].

With `C/C(=N\Nc1cccc2cccnc12)c1ccccn1`, the activity in test [1] amounted to 69.8%; in test [2] it was 59.6%.

For `COc1ccc(-c2cc3ccc(F)cc3cn2)cc1`, the activity in test [1] was 66.5%; in test [2] it was 58.9%.

Regarding `O=C(Cn1ncc(Cl)c(Cl)c1=O)c1ccc2c(c1)OCCO2`, the activity in test [1] is 39.7%; in test [2], 76%.

As to `O=C(/C=C/c1ccc2c(c1)OCO2)Nc1cccnc1`, the activity in test [1] is 71.1%; in test [2], 76.2%.

In the case of `Cc1cc(N2CCOCC2)n2ncc(-c3ccccc3)c2n1`, the activity in test [1] stood at 66.8%; in test [2], 52.8%.

Regarding `O=C(COC(=O)c1ccccc1C(=O)c1ccc(Cl)c([N+](=O)[O-])c1)NC1CC1`, the values for the activity in test [1] and in test [2] were 98.7% and 99.3%, respectively.

`Cc1c(Cl)cccc1Nc1nc(N)nc(CSc2ncccn2)n1`: the activity turned out to be 91.8% in test [1] and 92.3% in test [2].

In the case of `CCCCCCCCCCCCCCCC[N+](C)(C)Cc1ccc(F)cc1`, the activity in test [1] was determined as 80.7%; in test [2] it was 74.2%.

Turning to `Cc1nc2cc(NC(=O)N3c4ccccc4CC3C)ccc2n1C` (stereo unspecified), the activity amounted to 71.9% in test [1] and 70.6% in test [2].

As for `COc1ccc(C2C(C(=O)N3CCN(c4ccccc4)CC3)c3ccccc3C(=O)N2C)cc1OC` (stereo unspecified), the activity is 71.8% in test [1] and 64.5% in test [2].

Take `NNc1nc(-c2ccccc2)nc2sc3c(c12)CCCC3`: the activity in test [1] came to 57.2%; in test [2], 54.4%.

Regarding `CN(C)c1cccc(C(=O)N/N=C/c2ccccc2F)c1`, the activity in test [1] came out at 82.8%; in test [2] it was 73.2%.

Take `CC(/C=N/NC(=O)c1nn(C)c(C)c1Br)=C\c1ccccc1`: the activity in test [1] was 72.4%; in test [2] it was 74.6%.

`Cn1c(/C=C/c2ccc([N+](=O)[O-])o2)nc2ccccc2c1=O`: the figures for the activity in test [1] and in test [2] were 50.8% and 73.9%, respectively.

Regarding `CCc1ccc(CNC(=O)Cc2ccc(NC(=O)C3=C(C)OCCS3)cc2)cc1`, the activity in test [1] was 58.8%; in test [2], 59%.

Take `COc1cc(OC)cc(C(=O)Nc2nc3ccccc3[nH]2)c1`: the activity worked out at 55% in test [1] and 56.8% in test [2].

As for `CC(C)(C)OC(=O)NCCCCCNC(=O)c1[nH]cnc1C(=O)Nc1cc(Br)ccc1F`, the activity in test [1] turned out to be 78.2%; in test [2], 63.6%.

Regarding `CCOc1ccc2nc(NC(=O)c3ccco3)sc2c1`, the activity was 74.4% in test [1] and 69.8% in test [2].

As for `COc1ccc2cc(CNCCOCCOCCNCc3ccc4cc(OC)ccc4c3)ccc2c1`, the activity in test [1] was -7.05%; in test [2], -2.75%.
